JMJD2A Tudor: JMJD2A Tudor domain (human) inhibition; AlphaScreen JMJD2A-Tudor / H3K4me3 peptide binding; Potency, µM (series often up to 114 µM), for the others: at the highest dose activity change, negative = inhibition, most hits filed as inhibitors; 390,000 compounds, 4.4% hits; AID 504339; also: % is scaled to controls: 0 for no effect and ±100 for the full control effect; nearly all actives have a fitted effect of over 50% in size
HP1b binding inh: inhibitors of HP1-beta chromodomain binding to methylated histone tails; AlphaScreen HP1-beta / biotin-H3K9me3 peptide binding; 390,000 compounds, 0.56% hits; P83916; Potency, µM (titrated, usually from 114 µM), for the others: at the top dose activity change, negative = inhibition, usual class: inhibitors; also: nearly all actives have a fitted effect of over 70% in size
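Compound inhibition of the preformed complex between 50 nM HP1-beta and 50 nM biotinylated H3K9me3 peptide was read by AlphaScreen. Buffer was PBS pH 7.4 with 0.01% Tween-20. Incubations ran 30 min at room temperature, with 10 ug/mL donor/acceptor beads.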
G9a block: inhibitors of human histone lysine methyltransferase G9a; AID 504332; Potency, µM (titrated, usually from 102 µM), for inactives: at the top dose activity, negative = inhibition, most hits filed as inhibitors; 350,000 compounds, 8.8% hits; G9a H3K9 monomethylation, AlphaScreen, 2 h; Q96KQ7; also: % is scaled to controls: 0 for no effect and ±100 for the full control effect; nearly all actives have a fitted effect of over 75% in size
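Compounds were preincubated with 20 nM G9a for 15 min, after which biotinylated H3K9 peptide (500 nM) and SAM (20 uM) started a 2 h room-temperature reaction. Monomethylated product was quantified by antibody-based AlphaScreen chemiluminescence.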
BAZ2B block: BAZ2B (human) inhibition; Q9UIF8; AlphaScreen BAZ2B-H3K14Ac peptide displacement; Potency, µM (highest dose often 114 µM), for inactives: at the top dose activity change, negative = inhibition, actives largely listed as inhibitors; 360,000 compounds, 4.4% hits; AID 504333; also: % is scaled to controls: 0 for no effect and ±100 for the full control effect; nearly all actives have a fitted effect of over 60% in size
Target sequence (Q9UIF8 whole entry, looked up): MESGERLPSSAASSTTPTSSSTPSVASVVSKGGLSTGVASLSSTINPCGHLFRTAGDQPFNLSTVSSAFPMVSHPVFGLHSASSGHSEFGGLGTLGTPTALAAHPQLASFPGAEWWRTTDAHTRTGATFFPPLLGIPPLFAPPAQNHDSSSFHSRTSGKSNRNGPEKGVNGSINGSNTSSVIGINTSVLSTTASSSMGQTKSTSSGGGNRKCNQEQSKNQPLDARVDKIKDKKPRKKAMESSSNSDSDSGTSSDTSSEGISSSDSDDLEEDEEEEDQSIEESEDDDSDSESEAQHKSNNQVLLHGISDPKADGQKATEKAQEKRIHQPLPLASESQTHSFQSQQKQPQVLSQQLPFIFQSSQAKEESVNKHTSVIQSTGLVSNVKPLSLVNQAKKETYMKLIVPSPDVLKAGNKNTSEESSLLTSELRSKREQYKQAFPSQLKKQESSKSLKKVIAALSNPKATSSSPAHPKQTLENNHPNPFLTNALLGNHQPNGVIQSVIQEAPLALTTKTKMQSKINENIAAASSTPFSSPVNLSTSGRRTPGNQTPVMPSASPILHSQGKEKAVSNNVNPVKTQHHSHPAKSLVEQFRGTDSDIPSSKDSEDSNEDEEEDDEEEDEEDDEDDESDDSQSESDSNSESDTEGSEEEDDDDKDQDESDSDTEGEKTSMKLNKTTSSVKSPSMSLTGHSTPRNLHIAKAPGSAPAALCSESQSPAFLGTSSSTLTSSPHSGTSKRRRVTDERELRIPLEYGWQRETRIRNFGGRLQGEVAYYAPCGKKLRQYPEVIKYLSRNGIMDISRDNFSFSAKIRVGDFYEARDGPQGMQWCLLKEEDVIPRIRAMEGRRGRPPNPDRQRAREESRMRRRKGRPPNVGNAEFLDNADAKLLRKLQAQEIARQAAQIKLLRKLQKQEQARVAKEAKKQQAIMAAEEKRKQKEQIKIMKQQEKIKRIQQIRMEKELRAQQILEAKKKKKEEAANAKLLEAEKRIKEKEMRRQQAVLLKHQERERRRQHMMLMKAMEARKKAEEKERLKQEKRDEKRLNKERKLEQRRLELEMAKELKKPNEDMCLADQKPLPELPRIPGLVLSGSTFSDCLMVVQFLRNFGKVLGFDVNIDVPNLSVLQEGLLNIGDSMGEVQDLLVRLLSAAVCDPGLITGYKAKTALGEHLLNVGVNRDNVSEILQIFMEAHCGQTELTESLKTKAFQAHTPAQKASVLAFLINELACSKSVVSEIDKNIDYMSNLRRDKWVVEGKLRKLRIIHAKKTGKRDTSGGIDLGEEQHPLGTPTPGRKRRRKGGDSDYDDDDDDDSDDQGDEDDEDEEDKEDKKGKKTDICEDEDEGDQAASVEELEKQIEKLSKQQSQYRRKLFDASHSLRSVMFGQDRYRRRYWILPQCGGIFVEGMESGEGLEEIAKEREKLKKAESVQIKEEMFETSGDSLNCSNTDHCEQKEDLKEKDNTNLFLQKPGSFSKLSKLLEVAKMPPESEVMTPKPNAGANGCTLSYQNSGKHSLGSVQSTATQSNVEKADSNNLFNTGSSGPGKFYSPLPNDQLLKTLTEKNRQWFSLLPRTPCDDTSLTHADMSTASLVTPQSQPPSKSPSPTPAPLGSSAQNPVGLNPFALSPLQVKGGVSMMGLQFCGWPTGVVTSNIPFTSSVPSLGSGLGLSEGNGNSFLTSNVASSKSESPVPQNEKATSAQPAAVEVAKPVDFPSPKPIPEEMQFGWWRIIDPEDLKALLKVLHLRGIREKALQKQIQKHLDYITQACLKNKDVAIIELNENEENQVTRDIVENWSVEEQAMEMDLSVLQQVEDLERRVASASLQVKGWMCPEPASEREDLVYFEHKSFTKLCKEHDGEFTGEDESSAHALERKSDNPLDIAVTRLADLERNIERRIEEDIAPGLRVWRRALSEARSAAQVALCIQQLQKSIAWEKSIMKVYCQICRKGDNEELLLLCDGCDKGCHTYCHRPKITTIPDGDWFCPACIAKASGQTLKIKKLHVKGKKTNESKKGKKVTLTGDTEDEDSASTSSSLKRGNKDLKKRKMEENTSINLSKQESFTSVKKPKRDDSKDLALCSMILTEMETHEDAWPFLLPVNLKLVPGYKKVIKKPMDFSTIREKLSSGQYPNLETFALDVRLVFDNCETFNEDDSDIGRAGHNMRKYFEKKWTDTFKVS
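AlphaScreen luminescence quantifies BAZ2B engagement of H3K14Ac peptide; the protein and biotinylated peptide are both at 50 nM final, buffer PBS pH 7.4 with 0.01% Tween-20, all steps at room temperature.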
PLK1 PBD inh: blocks phosphopeptide binding to human PLK1 polo-box domain. P53350. Plk1 PBD binding of FITC phosphopeptide, fluorescence polarization. Potency, µM, without a hit: max response, negative = inhibition, usual class: inhibitors. 360,000 compounds, 2.8% hits. AID 720504; also: series mostly up to about 57 µM; % is scaled to controls: 0 for no effect and ±100 for the full control effect; nearly all actives have a fitted effect of over 65% in size
Sfp inh: inhibitors of Bacillus subtilis Sfp phosphopantetheinyl transferase; Q9F4F7; Biochemical Sfp PPTase activity, qHTS; Potency, µM, inactives show largest response in the series, negative = inhibition, usual class: inhibitors; 310,000 compounds, 3.5% hits;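 also: the enzyme is Sfp with the accession as filed and its product quenches rhodamine fluorescence; 0% = enzyme reaction without inhibitor and -100% = no enzyme wells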
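With Hepes-Na pH 7.6 buffer containing 10 mM MgCl2, Sfp (15 nM) modified BHQ-2-YbbR (12.5 uM) using rhodamine-CoA (5 uM). Two reads 30 minutes apart at 525/598 nm yielded each well's rate.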
Starred values were filed as active, the others as inactive; ? = inconclusive; nt = no result given; [ ] = dose if it differs, or a comment. Compounds with a hit are over-represented: about 12% of the library has one in this group of screens. Calls follow the shape of the dose curve; as a rule, active = well fitted curve in the direction sought with a large enough effect; inconclusive = small, poorly fitted or top-dose-only effect, or another doubt; inactive = no such curve, though single readings can be large; an effect the other way counts as inactive or inconclusive. Potency is read from the fitted curve at half-maximal effect.

SMILES	JMJD2A Tudor	HP1b binding inh	G9a block	BAZ2B block	PLK1 PBD inh	Sfp inh
CCN1CCN(c2nc3c(C)cccn3c(=O)c2/C=C(\C#N)S(=O)(=O)c2ccc(C)cc2)CC1	?	13%	50µM*	?	-11%	-13%
O=C(C[n+]1cc(-c2ccc(Cl)cc2)n2c1CCC2)Nc1nc(-c2ccc(F)cc2)cs1	-30%	12%	?	?	4%	45µM*
CCOC(=O)c1c(C)oc2nc(C)nc(NCc3ccccc3OC)c12	-13%	7%	-10%[59 µM]	-11%[57.1 µM]	nt	nt
CCOc1cc(/C=C2\C(=N)N3N=C(S(C)(=O)=O)SC3=NC2=O)ccc1OCCOc1cccc(OC)c1	79µM*	?	-1%[2.33 µM]	71µM*	27µM*	-14%
O=C(CN1CCCCCCC1)N/N=C/c1ccc(F)cc1F	?	?	22µM*	-6%	-21%	-2%
CCCc1cc(=O)[nH]c(SCC(=O)Nc2sc(C(N)=O)c(C)c2C(=O)OCCOC)n1	-6%	26%	10%[12.7 µM]	14%	-6%	nt
O=C1CN(C(=O)COC(=O)c2ccc(N3CCCCCC3)c([N+](=O)[O-])c2)c2ccccc2N1	?	?	40µM*	?	-9%	1%
Cc1ccc(NC(=O)CSc2nc(-c3cccs3)nc3cc(=O)[nH]n23)cc1C	79µM*	-21%	25%[12.7 µM]	50µM*	nt	nt
COc1ccc(C)c2sc(NNC(=O)COc3ccccc3)nc12	nt	nt	?	-10%	nt	56µM*
Nc1cccc2c1C(=O)N(CCOc1ccccc1F)C2=O	80%	103%	124%	57%	-28%	-7%
OCCNC(=S)NCCc1ccccc1	-1%	33%	18%[59 µM]	-2%	-2%	0%
O=C(O)COc1ccccc1/C=N/NC(=O)CNC(=O)c1ccc(F)cc1	-7%[11.4 µM]	-8%	nt	?	8.4µM*	3%
COc1ccc(OCC(=O)NCc2nc(-c3ccccc3)no2)cc1	-33%	-15%[57 µM]	nt	nt	30µM*	nt
CCOc1ccc(-c2cn3c(n2)sc2cc(C(=O)NCCc4ccc(OC)cc4OC)ccc23)cc1	-15%	25%	8%[59 µM]	-3%	nt	nt
CC(C)N1CCc2c(sc(NC(=O)c3cc(-c4cccs4)nc4ccccc34)c2C(N)=O)C1	?	-6%	11µM*	40µM*	1%	?
O=C(COC(=O)Cc1cccc(C(F)(F)F)c1)NCc1ccco1	79µM*	?	?	50µM*	?	nt
CCNCc1nc2cc(Cl)ccc2c(=O)[nH]1	-6%	40%	?	-4%	-8%	?
COc1ccc(-c2nn(-c3ccccc3)cc2/C=C2/SC(=S)N(CCC(=O)O)C2=O)c(C)c1	25µM*	?	40µM*	50µM*	12µM*	-28%
Cc1ccc(C2=NC3(CCCCC3)NC2=S)cc1	6%	35%	11%[59 µM]	-5%	-6%	14%
COCCCNC(=O)c1cc2cc3cc(OC)ccc3nc2o1	-17%	10%	31%	3%	21µM*	4%
Cc1nc2ccc(S(=O)(=O)N(C)CC(=O)NCc3ccc(N(C)C)cc3)cc2s1	?	-25%	50µM*	?	-28%	14%
O=c1c(-c2ccc(O)cc2)coc2cc(O[C@@H]3O[C@H](CO)[C@@H](O)[C@H](O)[C@H]3O)cc(O)c12	nt	nt	nt	nt	nt	12%
O=C(C[C@H]1C[C@H](C(=O)N2CCOCC2)[C@@]2(CCC3CCCC3)c3[nH]c4ccc(Cl)cc4c3CCN2C1=O)NCC12CC3CC(CC(C3)C1)C2	-31%	0%	nt	nt	-6%	nt
Oc1ccccc1N=Cc1c(O)ccc2ccccc12	?	-3%	7.9µM*	11µM*	37%	-1%
COc1cc(/C=C2/C(=N)N3C=CSC3=NC2=O)ccc1OCCCOc1c(C)cccc1C	1%	14%	24%[12.7 µM]	1%	-4%	?
SMILES	JMJD2A Tudor	HP1b binding inh	G9a block	BAZ2B block	PLK1 PBD inh	Sfp inh
Cc1ccccc1CN1C(=O)c2ccccc2S(=O)c2ccc(C(=O)NCc3ccc(Cl)cc3)cc21 (stereo not given)	-13%	26%	-8%[59 µM]	0%	nt	nt
O=C(CCCN1C(=O)/C(=C/c2ccccc2Cl)SC1=S)N1CCOCC1	22µM*	11%	19%	79µM*	-17%	-19%
Cc1ccc(C(=O)NC2=NCCS2)cc1	nt	nt	9%[12.7 µM]	?	nt	8%
CC1CCCN(CCCNC(=O)c2ccc(N3CCCC3=O)cc2)C1 (stereo not given)	-17%	29%	-19%	-13%	-8%	8%
Nc1ccc(C=C2C=Cc3ccccc32)cc1	35µM*	?	nt	nt	-3%	nt
COC(=O)c1cc2oc(C)cc2n1Cc1cc(C)ccc1C	-29%	14%	?	-32%	nt	nt
COc1ccc2c(c1)-c1nc(/N=C/c3ccc(O)cc3)sc1CC2	?	-16%	?	50µM*	-10%	-8%
Cc1cccc2sc(NC(=O)CSCc3ccccc3)nc12	8%	72%	23%[12.7 µM]	2%	-21%	4%
C=CC[n+]1c(-c2ccc(Cl)cc2Cl)csc1Nc1c(C)n(C)n(-c2ccccc2)c1=O	?	?	?	40µM*	-13%	-27%
O=C(Nc1ccc(C(=O)O)cc1)/C(=C\c1ccc2c(c1)OCO2)NC(=O)c1ccc(Br)o1	45µM*	-13%	2%	-4%	27µM*	6%
Cc1c(C(=O)NC2CCCCC2)sc2nc3ccc(N)cc3n12	nt	nt	nt	nt	nt	26%
Cc1nc2cnc(N3CCOCC3)nc2n(Cc2cccs2)c1=O	nt	nt	-12%[12.7 µM]	nt	nt	-2%
CC1COC(=C2C(=O)OCC2C)C1 (stereo not given)	nt	nt	nt	nt	0%	nt
CCOc1ccccc1C(=O)Nc1cc(Cl)ccc1O	-29%	-16%	7%[59 µM]	13%	-5%	3%
O=C1CS/C(=N/N=C/c2cccs2)N1Cc1ccc(F)cc1	-11%	25%	-4%	-20%	4%	-20%
CCn1c(CSc2nnc(-c3ccoc3C)n2C)nc2cc(S(=O)(=O)N(C)C)ccc21	-12%	32%	50µM*	-8%	-13%	3%
COc1ccc(C(C#N)=Cc2ccccc2OC)cc1	nt	nt	nt	nt	-8%	nt
CCOC(=O)C1C(=O)CC(C)(O)C(C(=O)OCC)C1c1cccs1 (stereo not given)	-14%	18%	12%[12.7 µM]	?	-1%	17%
CCN(CC)c1ccc(CNc2ccc3c(c2)ncn3CC)cc1	20µM*	35µM*	22µM*	16µM*	-1%	-19%
COCc1c(C(=O)OCC(=O)NCc2ccco2)oc2ccccc12	-26%	24%	nt	nt	-7%	nt

Source: PubChem
